Results reported in PubChem BioAssay (EPA / NIEHS).
“And” between values parts separate entries of the source, which are not always exact repeats. Equal values may be shown once. Inconclusive results are not listed. More than one record can exist for a structure, and the calls need not agree. The source made the active and inactive calls. The calls were made as follows: active = hit-call score of the fitted dose curve at least 0.9, where 1 is the maximum; inconclusive = response in the unintended direction; inactive = score below 0.9.

How the values were obtained:
[1] = ATG_XTT_Cytotoxicity: Cytotoxicity Assessment in the Attagene TRANS-FACTORIAL HepG2 Assay (AID 2283584);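 as to AC50: cells exposed to compound for 24 h before reading; active means loss of viability signal versus DMSO baseline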
Summary of the method: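 XTT readout of cell number in transfected HepG2 cells, 24 h post-dosing; DMSO serves as negative control and baseline, with activity taken as loss of viability signal.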

[2] = TOX21_p53_BLA_p2_viability: Viability Assessment in the Tox21 HCT-116 p53 Agonism Beta-lactamase Assay, Phase 2 (AID 2283591);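 also: actives lower the ATP signal meaning cytotoxicity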
Summary of the method: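 HCT-116 p53-bla cells (4000/well) rested 5 h at 37C, then received compounds in DMSO (217-fold dilution) for 16 h at 37C, 5% CO2. After the CCF4 read, CellTiter-Glo was added; ATP luminescence was read after 30 min at room temperature.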

[3] = target: Cellular tumor antigen p53 (Homo sapiens) (UniProt P04637); assay: TOX21_p53_BLA_p2_ratio: Tox21 HCT-116 p53 Agonism Beta-lactamase Assay, Ratio, Phase 2 (AID 2283592)
Chain of Cellular tumor antigen p53 (Homo sapiens) (P04637 whole entry, looked up): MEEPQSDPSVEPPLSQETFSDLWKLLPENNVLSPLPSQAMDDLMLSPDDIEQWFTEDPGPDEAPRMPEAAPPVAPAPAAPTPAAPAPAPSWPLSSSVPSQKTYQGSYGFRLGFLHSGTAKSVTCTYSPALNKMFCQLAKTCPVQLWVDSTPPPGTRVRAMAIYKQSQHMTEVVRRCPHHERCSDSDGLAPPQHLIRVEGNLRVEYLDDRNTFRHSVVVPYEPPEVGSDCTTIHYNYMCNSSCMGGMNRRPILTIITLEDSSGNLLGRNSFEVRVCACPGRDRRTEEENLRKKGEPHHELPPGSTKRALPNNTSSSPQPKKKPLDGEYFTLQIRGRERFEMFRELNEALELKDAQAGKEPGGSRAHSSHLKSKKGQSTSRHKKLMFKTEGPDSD
Summary of the method: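 Readout: blue/green (460/530 nm) FRET emission ratio after 2 h CCF4-AM loading at room temperature, excitation 405 nm. HCT116 p53 bla cells, 16 h compound exposure at 37C, 5% CO2; agonist direction fitted against DMSO baseline.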

[4] = TOX21_p53_BLA_p3_viability: Viability Assessment in the Tox21 HCT-116 p53 Agonism Beta-lactamase Assay, Phase 3 (AID 2283593);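 also: cells exposed to compound for 16 h before reading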
Summary of the method: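 HCT-116 cells (4000/well) rested 5 h at 37C, then got DMSO compounds by pin tool (217-fold dilution) for 16 h at 37C, 5% CO2. After the bla read, CellTiter-Glo was added and luminescence read at 30 min, room temperature.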

[5] = target: Cellular tumor antigen p53 (Homo sapiens) (UniProt P04637); assay: TOX21_p53_BLA_p3_ratio: Tox21 HCT-116 p53 Agonism Beta-lactamase Assay, Ratio, Phase 3 (AID 2283596)
Summary of the method: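 Cells were seeded at 4000/well, rested 5 h at 37C, then dosed with DMSO compound solutions (217-fold dilution) for 16 h. CCF4-AM substrate was loaded for 2 h at room temperature, and the 460/530 nm emission ratio was fitted for gain of signal versus DMSO.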

[6] = TOX21_p53_BLA_p4_viability: Viability Assessment in the Tox21 HCT-116 p53 Agonism Beta-lactamase Assay, Phase 4 (AID 2283597);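 also: hits lower the luminescence signal meaning cytotoxicity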
Summary of the method: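 ATP content by CellTiter-Glo luminescence, 30 min RT, read after the beta-lactamase ratio step. Cells: HCT116, 4000/well, compound added after 5 h, exposure 16 h at 37C. Signal loss = reduced viability.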

[7] = target: Cellular tumor antigen p53 (Homo sapiens) (UniProt P04637); assay: TOX21_p53_BLA_p5_ratio: Tox21 HCT-116 p53 Agonism Beta-lactamase Assay, Ratio, Phase 5 (AID 2283599)
Summary of the method: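 HCT-116 cells carrying a p53-inducible beta-lactamase reporter were seeded at 4000 cells/well and dosed after 5 h with compound in DMSO (217-fold dilution). After 16 h at 37C, CCF4-AM substrate was added for 2 h, and the 460/530 nm emission ratio was scored as gain-of-signal versus DMSO.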

[8] = test system: Thyroperoxidase (TPO), gene 54314; assay: CCTE_Simmons_AUR_rTPO: CCTE's Amplex UltraRed Assay for Thyroperoxidase (TPO) Inhibition, Simmons Lab (AID 2283662);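 as to AC50: potency for loss of signal meaning inhibition of peroxidase activity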
Summary of the method: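 Rat thyroid microsomes (5 ug protein) were incubated with test compound (8 concentrations, 5 nM–87.5 uM final, 0.5% DMSO), 25 uM Amplex UltraRed and 300 uM H2O2 in 200 mM phosphate buffer for 30 min at 37C in the dark; fluorescence read at 544/590 nm.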

[9] = target: Cellular tumor antigen p53 (Homo sapiens) (UniProt P04637); assay: TOX21_p53_BLA_p4_ratio: Tox21 HCT-116 p53 Agonism Beta-lactamase Assay, Ratio, Phase 4 (AID 2283601)
Summary of the method: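 HCT116 cells carrying an inducible beta-lactamase reporter were plated at 4000 cells/well, rested 5 h, then exposed to compounds in DMSO (217-fold dilution) for 16 h at 37C. CCF4-AM substrate was loaded 2 h at room temperature; 460/530 nm emission ratio scored gain-of-signal versus DMSO.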

[10] = STM_H9_OrnCyssISnorm_ratio: Stemina devTOX quickPredict H9 human embryonic stem cell (hESC)-based Assay for Ornithine (ORN):Cystine (CYSS) Ratio (AID 2283714)
Summary of the method: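 H9 hESC, 72h, q24h re-dose; last-day media → acetonitrile deproteinization → UPLC-HRMS. ORN:CYSS ratio from isotope-normalized EIC areas, vs 0.1% DMSO; MTX references on each plate.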

Measured: AC50

CCCCCC/C=C/CCCCCCCC(=O)O
inactive: [1] | [2] | [3] | [4] | [5] | [6] | [7]

CC(C)(C)C(=O)C1C(=O)c2ccccc2C1=O
inactive: [1] | [2] | [3] | [4] | [6] | [7]
active: [4] 62 µM | [5] 42.7 µM and 35.6 µM | [7] 67.3 µM

O=C1C=CC(=O)N1c1ccccc1
inactive: [1]
active: [2] 69.7 µM | [3] 80.4 µM | [4] 87.1 µM | [5] 86.8 µM | [6] 84.5 µM | [7] 85.3 µM

CCOCOCC
inactive: [1]

Nc1cccnc1N
inactive: [1]

O=C(c1ccccc1)c1ccc(O)cc1O
active: [8] 6.04 µM and 5.41 µM
inactive: [1] | [2] | [3] | [4] | [5] | [6] | [7]

Cc1ccc([N+](=O)[O-])c(C)c1
inactive: [1] | [2] | [3] | [4] | [5] | [7]

CCN(CC)c1ccc(N=Nc2ccccc2)cc1
inactive: [1]

CC(=O)c1ccccc1N
inactive: [1]

CCCCOC(=O)C(C)O (configuration not stated)
inactive: [1] | [3] | [4] | [5] | [6] | [7]

CC(O)C#CC(C)O (configuration not stated)
inactive: [2] | [3] | [4] | [5] | [6] | [7] | [9]

O=c1[nH]cccc1O
active: [8] 0.115 µM
inactive: [1]

CCC(C)CO (configuration not stated)
inactive: [1] | [3] | [4] | [5] | [7]

O=S(=O)(O)c1ccc(Cl)cc1
inactive: [1] | [2] | [6]

CC(C)OC(=O)COc1ccc(Cl)cc1Cl
inactive: [1] | [3] | [4] | [5] | [6] | [7]

CC(C)Nc1ccc(NC(C)C)c2c1C(=O)c1ccccc1C2=O
inactive: [3] | [5] | [7]

CCCCCCCCCCCCCC[P+](CCCC)(CCCC)CCCC
active: [1] 8.53 µM | [8] 47.9 µM

CCCCCCCCCc1ccc(OCCO)cc1
inactive: [1]
active: [8] 38.5 µM

Cc1ccc(O)cn1
inactive: [1] | [8]

CCN=C1C=CC(=C(c2ccc(N(CC)CC)cc2)c2ccc(N(CC)CC)cc2)c2ccccc21
active: [2] 60.4 µM | [3] 0.559 µM | [4] 66.1 µM | [5] 2.8 µM | [6] 45.9 µM | [7] 57.2 µM | [8] 33.4 µM | [10] 0.151 µM

Cc1ccc2c(c1)OCC(=O)CO2
inactive: [1] | [2] | [3] | [5] | [6]

CSc1ccc(Cl)cc1
inactive: [2] | [3] | [4] | [5] | [6] | [7]

CCOC(OCC)OCC
inactive: [1] | [4] | [7]

CC(C)(C)c1cc(Cc2cc(C(C)(C)C)c(O)c(C(C)(C)C)c2)cc(C(C)(C)C)c1O
inactive: [1]
active: [8] 12.1 µM

CCCCCCCCCCCCCCCCC
inactive: [4] | [5] | [7]

OCC1CCCO1 (configuration not stated)
inactive: [2] | [3] | [4] | [6] | [7]

CCC/C=C/CO
inactive: [1] | [2] | [3] | [5] | [7]

CCC(=O)OC(C)c1ccccc1 (configuration not stated)
inactive: [1] | [2] | [3] | [5] | [7]

O=C1c2c(O)ccc(Nc3ccc(CCO)cc3)c2C(=O)c2c([N+](=O)[O-])ccc(O)c21
inactive: [1] | [2] | [3] | [6] | [7]

CCCCCCCCn1sc(Cl)c(Cl)c1=O
active: [1] 31.5 µM | [2] 85.9 µM | [4] 40.7 µM | [5] 21.7 µM | [6] 80.4 µM
inactive: [7]

CCOC(=O)C1CC(=O)C(=C(O)C2CC2)C(=O)C1 (configuration not stated)
inactive: [3] | [5] | [6]

CC(C)CC=C(C=O)c1ccccc1
inactive: [2] | [4] | [5] | [6]

CCOC(=O)CCC(C)=O
inactive: [2] | [3] | [5] | [7]

CCCCCCCCCCCCC[N+](C)(C)Cc1ccccc1
active: [1] 31.7 µM | [8] 25.5 µM

CC(=O)CCC(C)C
inactive: [2] | [3] | [4] | [5] | [6] | [7]

F[Si-2](F)(F)(F)(F)F
inactive: [1] | [3] | [4] | [5] | [6] | [7]

Cc1cc(=O)[nH]c(C(C)C)n1
inactive: [2] | [3] | [4] | [5] | [6] | [7]

COC(=O)c1ccc(C=O)cc1
inactive: [1] | [3] | [5] | [7]
